The values below come from PubChem BioAssay (NCI).

The structures appear in SMILES notation. Compounds without any hit were thinned out: in the full panel of roughly 79,000, 15% have a hit. A number with no mark means an inactive call. The source made the active and inactive calls. Rule as the data show it: active = growth inhibition above about 70%; inactive = the rest. Where a SMILES comes first, the peptide text is derived from it. [ ]: non-standard residue; d: D form. The star is where a group is joined. ξ: configuration not given here. Cbz = O=C(OCc1ccccc1)*; ξNva = CCCC(N)C(=O)O

The first assay in a line: NCI Yeast Anticancer Drug Screen. Data for the sgs1 mgt1 strain (AID 161).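 Also: 0% = growth of cultures given vehicle only.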 Particulars: S. cerevisiae sgs1 mgt1 strain, at 50.0 µM, hits give high values. An outline of the steps: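 Percent growth inhibition was derived by comparing compound-exposed mutant yeast with vehicle-exposed cultures. The strain carries alterations in DNA damage repair.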
Take `Cn1nc(Br)c(=O)n(C)c1=O`: the growth inhibition was -14.8%.

Turning to `O=C(O)[C@H](c1ccccc1)[C@@H](C(=O)O)c1ccccc1`, the growth inhibition was -8.35%.

For the compound `O=[N+]([O-])/C(C(Cl)=C(Cl)Cl)=C(/Cl)Sc1ccccc1`, the growth inhibition is 85.7% (active).

For the compound `CSCSCC(CO)NC(=O)/C=C\c1ccccc1` (stereo not given), the growth inhibition was 7.15%.

Take `COc1cc([C@@H]2c3cc4c(cc3[C@](C)(O)[C@H]3COC(=O)[C@H]23)OCO4)cc(OC)c1OC`: the growth inhibition was 14.1%.

For `CCN(CC)C(=O)CCC1(C)OCCO1`, the growth inhibition is -25.3%.

In the case of `CCCCCC(=O)OCCCCCO`, the growth inhibition was 21.5%.

For `CC(=O)OCC(OC(C)=O)C(OC(C)=O)C(OC(C)=O)C(OC(C)=O)C(C=O)OC(C)=O` (stereo not given), the growth inhibition was 11.7%.

In the case of `COCCOC(=O)c1ccc(C(N)=NC2CCCCC2)cc1`, the growth inhibition is 3.9%.

`CCCCCCCSc1nc2ccc(N=Cc3ccccc3O)cc2s1`: the growth inhibition was -16.9%.

`CN(C)C1C(CO)C(CO)C1(C)C` (stereo not given): the growth inhibition was -3.9%.

Regarding `CSCCCC(N)=O`, the growth inhibition is -1.5%.

For `C/C(=N/Nc1ccc([N+](=O)[O-])cc1[N+](=O)[O-])C1=CCCCC1`, the growth inhibition is -0.95%.

On to `CCCNC(=O)c1ccccc1O`, for which the growth inhibition is 3.9%.

Turning to `Cc1cc2c(C(C)C)c(O)c(O)c(C=Nc3ccc4ccccc4c3)c2c(O)c1-c1c(C)cc2c(C(C)C)c(O)c(O)c(C=Nc3ccc4ccccc4c3)c2c1O`, the growth inhibition is -6.15%.

Take `C/C(=N\Nc1ccc([N+](=O)[O-])cc1)C(=O)N(C)Nc1ccccc1`: the growth inhibition was -38%.

Turning to `CNC(=O)OCc1nc(SC(C)C)n(C)c1COC(=O)NC`, the growth inhibition is -27.9%.

With `C=C(CO)[C@H]1Oc2ccc(C(C)=O)cc2[C@@H]1O`, the growth inhibition is -24.6%.

`c1ccc2c(c1)CCC(C1=NC3CCCCC3N1)=N2` (stereo not given): the growth inhibition is 1.1%.

Regarding `CC(C)NC(=O)/C=C/C(=O)O`, the growth inhibition is -41.2%.

Take `COc1cc(OC)c(C2CC(C)(O)Oc3cc4c(cc32)OCO4)c(OC)c1` (stereo not given): the growth inhibition is 26.9%.

`CC1N=C(c2ccccc2)SC1C` (stereo not given): the growth inhibition is -24.9%.

With `COc1cc2ccnc(C#N)c2cc1OCc1ccccc1`, the growth inhibition was -10.7%.

On to `O=C1c2c(Cl)cccc2C(c2ccccc2)c2cccc(Cl)c21`, for which the growth inhibition is -1.55%.

`CCCC(=O)OC1C(CO)OC(n2cc(F)c(=O)[nH]c2=O)C1F` (stereo not given): the growth inhibition is -8.6%.

As to `CC(=N\N)/C(C)=N/N=C(C)/C(C)=N/N=C(C)/C(C)=N/N=C(C)/C(C)=N/N`, the growth inhibition is 4.9%.

Regarding `N#CCCN(CCC#N)c1ccc(/C=C2\N=C(c3cc([N+](=O)[O-])ccc3Cl)N(S(=O)(=O)c3ccccc3)C2=O)cc1`, the growth inhibition was 3.5%.

Take `Cc1cnc(N/N=C/c2c(CO)cnc(C)c2O)s1`: the growth inhibition was 7.25%.

As to `NC(=O)/C(=N/O)c1ccccc1`, the growth inhibition is 1.7%.

Turning to `CCCC(NC(=O)CNC(=O)OCc1ccccc1)C(=O)O` (stereo not drawn) (Cbz-Gly-[ξNva]-OH), the growth inhibition is 2.35%.

`CC(=O)ON(C(=O)c1ccccc1)c1ccccc1`: the growth inhibition is 4.3%.

`O=C1OCC2=C1C(c1ccc3c(c1)OCO3)c1cc3c(cc1O2)OCO3` (stereo not given): the growth inhibition was -39.2%.

With `c1ccc(OB(Oc2ccccc2)Oc2ccccc2)cc1`, the growth inhibition was -7.25%.

Take `O=C(O)c1ccccc1NCn1c(=S)sc2ccccc21`: the growth inhibition is 60.6%.

In the case of `CN=S(=O)(OC/C=C/COS(=O)(=NC)c1ccc(C)cc1)c1ccc(C)cc1` (stereo not given), the growth inhibition was -24.1%.

As to `Nc1ccc2c(c1)C(=O)c1cc(C(=O)O)ccc1-2`, the growth inhibition was 9.75%.

Regarding `NC(=S)N1CCCC1`, the growth inhibition was 3.05%.

For the compound `Oc1c(Cl)cc(Cl)cc1C1N2CCCCC2C2c3cccn3-c3ccccc3N21` (stereo not given), the growth inhibition was 18.3%.

On to `O=C(c1ccccc1)C1C(/C=C/c2ccccc2)C(C(=O)c2ccccc2)C1/C=C/c1ccccc1` (stereo not given), for which the growth inhibition is 11.8%.

Turning to `COc1ccc(/C=N\O[Si](C)(C)C(C)(C)C)cc1O[Si](C)(C)C(C)(C)C`, the growth inhibition is 21.9%.

A short description of a further assay: NCI Yeast Anticancer Drug Screen. Data for the cln2 rad14 strain (AID 165).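 Also: 0% = growth equal to vehicle treated cultures.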 To be noted: S. cerevisiae cln2 rad14 strain, at 50.0 µM, hits give high values. An outline of the steps: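 Readout is yeast growth inhibition versus vehicle-treated controls, using a strain with cln2 and rad14 alterations exposed to compound.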
Regarding `Cn1nc(Br)c(=O)n(C)c1=O`, the growth inhibition was -3.15%.

As for `O=C(O)[C@H](c1ccccc1)[C@@H](C(=O)O)c1ccccc1`, the growth inhibition is -3.35%.

For `O=[N+]([O-])/C(C(Cl)=C(Cl)Cl)=C(/Cl)Sc1ccccc1`, the growth inhibition was 89.8% (active).

Turning to `CSCSCC(CO)NC(=O)/C=C\c1ccccc1` (stereo not given), the growth inhibition is -21.7%.

In the case of `COc1cc([C@@H]2c3cc4c(cc3[C@](C)(O)[C@H]3COC(=O)[C@H]23)OCO4)cc(OC)c1OC`, the growth inhibition was 22.8%.

`CCN(CC)C(=O)CCC1(C)OCCO1`: the growth inhibition was 56.4%.

For `CCCCCC(=O)OCCCCCO`, the growth inhibition is 13.2%.

Regarding `CC(=O)OCC(OC(C)=O)C(OC(C)=O)C(OC(C)=O)C(OC(C)=O)C(C=O)OC(C)=O` (stereo not given), the growth inhibition is -37.2%.

On to `COCCOC(=O)c1ccc(C(N)=NC2CCCCC2)cc1`, for which the growth inhibition is 0.95%.

In the case of `CCCCCCCSc1nc2ccc(N=Cc3ccccc3O)cc2s1`, the growth inhibition is -3.25%.

In the case of `CN(C)C1C(CO)C(CO)C1(C)C` (stereo not given), the growth inhibition is -11.9%.

As for `CSCCCC(N)=O`, the growth inhibition was 0.7%.

Regarding `C/C(=N/Nc1ccc([N+](=O)[O-])cc1[N+](=O)[O-])C1=CCCCC1`, the growth inhibition was -4.8%.

Turning to `CCCNC(=O)c1ccccc1O`, the growth inhibition is 1.4%.

On to `Cc1cc2c(C(C)C)c(O)c(O)c(C=Nc3ccc4ccccc4c3)c2c(O)c1-c1c(C)cc2c(C(C)C)c(O)c(O)c(C=Nc3ccc4ccccc4c3)c2c1O`, for which the growth inhibition is -42.1%.

As to `C/C(=N\Nc1ccc([N+](=O)[O-])cc1)C(=O)N(C)Nc1ccccc1`, the growth inhibition was -5.7%.

`CNC(=O)OCc1nc(SC(C)C)n(C)c1COC(=O)NC`: the growth inhibition is 4.3%.

With `C=C(CO)[C@H]1Oc2ccc(C(C)=O)cc2[C@@H]1O`, the growth inhibition was 6.85%.

Turning to `c1ccc2c(c1)CCC(C1=NC3CCCCC3N1)=N2` (stereo not given), the growth inhibition was -47.3%.

As to `CC(C)NC(=O)/C=C/C(=O)O`, the growth inhibition was -7.4%.

As for `COc1cc(OC)c(C2CC(C)(O)Oc3cc4c(cc32)OCO4)c(OC)c1` (stereo not given), the growth inhibition is 3.9%.

As for `CC1N=C(c2ccccc2)SC1C` (stereo not given), the growth inhibition is -49.4%.

For `COc1cc2ccnc(C#N)c2cc1OCc1ccccc1`, the growth inhibition is -6.15%.

For the compound `O=C1c2c(Cl)cccc2C(c2ccccc2)c2cccc(Cl)c21`, the growth inhibition is -11.5%.

As for `CCCC(=O)OC1C(CO)OC(n2cc(F)c(=O)[nH]c2=O)C1F` (stereo not given), the growth inhibition was -15.7%.

`CC(=N\N)/C(C)=N/N=C(C)/C(C)=N/N=C(C)/C(C)=N/N=C(C)/C(C)=N/N`: the growth inhibition was 13.7%.

`N#CCCN(CCC#N)c1ccc(/C=C2\N=C(c3cc([N+](=O)[O-])ccc3Cl)N(S(=O)(=O)c3ccccc3)C2=O)cc1`: the growth inhibition is -47.4%.

On to `Cc1cnc(N/N=C/c2c(CO)cnc(C)c2O)s1`, for which the growth inhibition was 11.6%.

As to `NC(=O)/C(=N/O)c1ccccc1`, the growth inhibition is 1.25%.

On to `CCCC(NC(=O)CNC(=O)OCc1ccccc1)C(=O)O` (stereo not drawn) (Cbz-Gly-[ξNva]-OH), for which the growth inhibition is 19.9%.

In the case of `CC(=O)ON(C(=O)c1ccccc1)c1ccccc1`, the growth inhibition was -5.15%.

In the case of `O=C1OCC2=C1C(c1ccc3c(c1)OCO3)c1cc3c(cc1O2)OCO3` (stereo not given), the growth inhibition was 5.4%.

Take `c1ccc(OB(Oc2ccccc2)Oc2ccccc2)cc1`: the growth inhibition was -39%.

As to `O=C(O)c1ccccc1NCn1c(=S)sc2ccccc21`, the growth inhibition was 5.5%.

As to `CN=S(=O)(OC/C=C/COS(=O)(=NC)c1ccc(C)cc1)c1ccc(C)cc1` (stereo not given), the growth inhibition was -8.55%.

For the compound `Nc1ccc2c(c1)C(=O)c1cc(C(=O)O)ccc1-2`, the growth inhibition was 15.9%.

Take `NC(=S)N1CCCC1`: the growth inhibition is 7%.

Take `Oc1c(Cl)cc(Cl)cc1C1N2CCCCC2C2c3cccn3-c3ccccc3N21` (stereo not given): the growth inhibition is 14.2%.

For `O=C(c1ccccc1)C1C(/C=C/c2ccccc2)C(C(=O)c2ccccc2)C1/C=C/c1ccccc1` (stereo not given), the growth inhibition is 0.4%.

For the compound `COc1ccc(/C=N\O[Si](C)(C)C(C)(C)C)cc1O[Si](C)(C)C(C)(C)C`, the growth inhibition was 5.05%.
